Data on 30 compounds can be found in PubChem BioAssay (NCATS).

The target of assay [1] is Estrogen receptor (Homo sapiens) (UniProt P03372). Description: qHTS assay for small molecule agonists of estrogen receptor alpha signaling (AID 588514). Also: nearly all actives have a fitted effect of over 70% in size. Also: potency is read from the fitted curve at half-maximal effect.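 As to activation: 0% = vehicle only and 100% = reference agonist.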 The following applies: ER-alpha-UAS-bla HEK293, beta-lactamase ratio, 18 h; series mostly up to 76.8 µM. In outline:
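ER-alpha-UAS-bla GripTite HEK 293 cells in medium with 2% charcoal/dextran-treated FBS were treated with compound titrations at 37 C for 18 hrs; beta-lactamase reporter read by CCF4 fluorescence after 2 hrs at RT.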
(In general: In qHTS, concentration-response curves come from the screen itself.)

Assay [2] deals with Glucocorticoid receptor (Homo sapiens) (UniProt P04150). The experiment in a line: qHTS assay for small molecule antagonists of glucocorticoid receptor signaling (AID 588533; active = well fitted inhibition curve with a large enough effect in the signal ratio, with a control signal flat, not every such curve was filed as active; the % refers to the signal ratio;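 also: cells stimulated with 2 nM dexamethasone as agonist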; also: potency is read from the fitted curve at half-maximal effect). The following applies: HeLa MMTV-bla, GRE beta-lactamase ratio, antagonist mode, 18 h; series mostly up to 76.8 µM. In outline:
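Antagonist-mode qHTS: compound titrations added to GRE-bla HeLa cells, then dexamethasone 2 nM final; 18 h, 37 C. CCF4 FRET fluorescence normalized to dexamethasone and DMSO; IC50 from Hill fit.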

The target of assay [3] is Estrogen receptor (Homo sapiens) (UniProt P03372). Description: qHTS assay for small molecule antagonists of estrogen receptor alpha signaling (AID 588513; active = well fitted curve in the direction sought with a large enough effect in the signal ratio, with a control signal flat, not every such curve was filed as active; the % refers to the signal ratio; also: % is scaled to controls: 0 for no effect and ±100 for the full control effect). Conditions: ER-alpha-UAS-bla HEK293, beta-lactamase ratio, antagonist mode; series mostly up to 76.9 µM. In outline:
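Fluorescence from CCF4 substrate after 2 h at room temperature gave reporter activity; cells had been exposed to compound and 0.5nM 17-beta-estradiol for 18 h at 37 C. Hill-equation fitting yielded IC50 and maximal response.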

Assay [4] deals with Bile acid receptor (Homo sapiens) (UniProt Q96RI1). The experiment in a line: qHTS assay for small molecule antagonists of farnesoid X receptor signaling (AID 588526). Also: potency is read from the fitted curve at half-maximal effect. The following applies: HEK293T FXR-UAS-bla, beta-lactamase ratio, antagonist mode; series mostly up to 76.7 µM. In outline:
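Concentration-response titrations were fitted to the Hill equation for half-maximal inhibition and maximal response, with data normalised to 50 uM chenodeoxycholic acid and DMSO control wells. Cells: FXR-UAS-bla HEK293T, dialyzed FBS.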

For assay [5] the target is unchanged. The experiment in a line: qHTS assay for small molecule agonists of farnesoid X receptor signaling (AID 588527).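 Also: 0% = vehicle basal and 100% = reference agonist.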 Conditions: HEK293T FXR-UAS-bla, beta-lactamase ratio, 16 h; stronger effect = higher value. In outline:
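Read-out: beta-lactamase reporter fluorescence with CCF4 substrate in GeneBLAzer FXR-UAS-bla HEK293T cells, after 16 h compound exposure at 37 C. Response scaled between DMSO basal (0%) and chenodeoxycholic acid at 100 uM (100%).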

For assay [6], the target named is Peroxisome proliferator-activated receptor delta (Homo sapiens) (UniProt Q03181). Description: qHTS assay for small molecule agonists of peroxisome proliferator-activated receptor delta signaling (AID 588534).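 Also: 0% = DMSO basal wells and 100% = positive control agonist at 10 µM.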 The following applies: HEK293T PPARdelta-UAS-bla, beta-lactamase ratio, 18 h; series mostly up to 76.7 µM. In outline: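 Cell-based beta-lactamase reporter assay run in agonist mode: cells seeded and incubated 5 hrs at 37 C, compounds added and incubated 18 hrs at 37 C. CCF4 dye fluorescence read after 2 hrs at RT; EC50 and efficacy from Hill fits.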

A short description of assay [7]: qHTS assay for small molecule antagonists of peroxisome proliferator-activated receptor delta signaling (AID 588535).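 Also: cells co-treated with a PPAR-delta agonist as stimulator during compound exposure.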 The following applies: HEK293T PPARd-UAS-bla, beta-lactamase FRET ratio, 18 h; 460 nm channel. In outline: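 GeneBLAzer PPAR-delta-UAS-bla HEK293T cells in medium with 2% charcoal/dextran FBS were preincubated 5 hrs at 37 C, then given compounds, incubated 18 hrs at 37 C, and read by CCF4 beta-lactamase fluorescence; IC50 from Hill fits.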

Assay [8] deals with Glucocorticoid receptor (Homo sapiens) (UniProt P04150). The experiment in a line: qHTS assay for small molecule agonists of glucocorticoid receptor signaling (AID 588532; active = well fitted curve in the direction sought with a large enough effect in the signal ratio, with a control signal flat; the % refers to the signal ratio;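 also: 100% = dexamethasone at 0.1 µM and 0% = DMSO only wells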). The following applies: HeLa MMTV-bla, beta-lactamase ratio, agonist, 18 h; stronger effect = higher value; percent of dexamethasone control, DMSO zero. In outline:
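MMTV-bla HeLa, beta-lactamase reporter; medium with 1% charcoal/dextran-stripped FBS; cpds up to 92 uM, 18 h, 37 C; CCF4 readout 460/530 nm; Hill fit → EC50, efficacy vs 0.1 uM dexamethasone = 100%.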

The target in assay [9] is Androgen receptor (Homo sapiens) (UniProt P10275). Description: qHTS assay for small molecule agonists of androgen receptor signaling (AID 588515; active = well fitted curve in the direction sought with a large enough effect in the signal ratio, with a control signal flat; the % refers to the signal ratio; also: % is scaled to controls: 0 for no effect and ±100 for the full control effect). Conditions: AR-UAS-bla HEK293, beta-lactamase ratio, agonist 16 h; stronger effect = higher value. In outline: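 EC50 and efficacy came from Hill fits of titrations (up to 92 uM) normalized to 30 nM R1881 as 100% and DMSO as 0%. Compound exposure was 16 h at 37 C on AR-UAS-bla HEK293 cells, with a 405/460/530 nm CCF4 fluorescence read.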

The target is the same in assay [10]. The experiment in a line: qHTS assay for small molecule antagonists of androgen receptor signaling (AID 588516; active = well fitted curve in the direction sought with a large enough effect in the signal ratio, with a control signal flat, not every such curve was filed as active; the % refers to the signal ratio; also: % is scaled to controls: 0 for no effect and ±100 for the full control effect). Conditions: AR-UAS-bla HEK293, beta-lactamase ratio, antagonist mode, 16 h; series mostly up to 76.8 µM. In outline:
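Cells were plated and incubated 5 h, compounds added in titration, then R1881 (10 nM final) as agonist. After 16 h at 37 C, CCF4 substrate was loaded for 2 h at room temperature and fluorescence measured.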

SMILES strings stand for the structures. Values joined by “and” are separate entries in the source; they are usually repeats but may differ in a detail not shown here. Equal entries are not always repeated. Inconclusive results are not listed. Active and inactive are the calls of the source. Unless noted, calls follow the shape of the full dose curve.

Peroxisome proliferator-activated receptor delta (Homo sapiens), sequence (Q03181 whole entry, looked up): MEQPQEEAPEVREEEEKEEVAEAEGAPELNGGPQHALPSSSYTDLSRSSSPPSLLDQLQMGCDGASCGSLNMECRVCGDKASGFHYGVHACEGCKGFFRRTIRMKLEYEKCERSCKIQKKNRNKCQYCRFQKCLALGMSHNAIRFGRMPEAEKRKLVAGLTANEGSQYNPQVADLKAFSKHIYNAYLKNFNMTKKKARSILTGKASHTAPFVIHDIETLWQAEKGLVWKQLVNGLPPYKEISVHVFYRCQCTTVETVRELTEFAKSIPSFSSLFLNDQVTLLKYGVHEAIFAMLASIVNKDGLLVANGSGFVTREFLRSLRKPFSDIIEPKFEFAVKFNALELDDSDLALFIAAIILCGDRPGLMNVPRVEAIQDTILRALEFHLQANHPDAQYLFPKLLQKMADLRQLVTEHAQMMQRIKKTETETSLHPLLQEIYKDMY
Estrogen receptor (Homo sapiens), sequence (P03372 whole entry, looked up): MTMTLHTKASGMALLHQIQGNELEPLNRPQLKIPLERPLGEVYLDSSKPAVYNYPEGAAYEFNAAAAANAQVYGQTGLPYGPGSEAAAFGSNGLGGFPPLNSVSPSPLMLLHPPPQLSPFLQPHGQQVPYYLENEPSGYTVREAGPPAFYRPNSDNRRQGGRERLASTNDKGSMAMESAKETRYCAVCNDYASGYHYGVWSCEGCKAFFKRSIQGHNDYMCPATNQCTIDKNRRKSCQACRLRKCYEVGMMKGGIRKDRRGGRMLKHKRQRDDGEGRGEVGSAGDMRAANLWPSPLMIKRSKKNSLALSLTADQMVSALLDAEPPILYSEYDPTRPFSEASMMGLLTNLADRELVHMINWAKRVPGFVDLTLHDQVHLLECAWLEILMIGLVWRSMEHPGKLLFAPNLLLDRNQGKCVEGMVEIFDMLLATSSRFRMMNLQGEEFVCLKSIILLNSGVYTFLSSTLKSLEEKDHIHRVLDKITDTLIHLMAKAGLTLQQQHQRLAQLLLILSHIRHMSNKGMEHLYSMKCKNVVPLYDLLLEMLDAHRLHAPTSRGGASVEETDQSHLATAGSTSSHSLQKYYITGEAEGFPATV
Bile acid receptor (Homo sapiens), sequence (Q96RI1 whole entry, looked up): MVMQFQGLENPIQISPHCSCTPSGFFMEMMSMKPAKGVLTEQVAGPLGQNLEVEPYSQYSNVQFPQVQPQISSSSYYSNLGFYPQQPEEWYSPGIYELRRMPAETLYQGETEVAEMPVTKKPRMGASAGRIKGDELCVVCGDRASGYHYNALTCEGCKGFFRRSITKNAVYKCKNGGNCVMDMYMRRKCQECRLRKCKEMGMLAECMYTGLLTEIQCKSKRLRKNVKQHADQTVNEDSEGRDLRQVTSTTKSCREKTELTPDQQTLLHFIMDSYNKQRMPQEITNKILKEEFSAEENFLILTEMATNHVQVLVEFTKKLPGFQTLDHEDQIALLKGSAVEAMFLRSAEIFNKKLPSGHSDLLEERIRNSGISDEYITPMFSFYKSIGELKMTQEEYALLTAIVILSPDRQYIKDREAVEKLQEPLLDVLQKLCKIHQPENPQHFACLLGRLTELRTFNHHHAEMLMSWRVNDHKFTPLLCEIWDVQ
Androgen receptor (Homo sapiens), sequence (P10275 whole entry, looked up): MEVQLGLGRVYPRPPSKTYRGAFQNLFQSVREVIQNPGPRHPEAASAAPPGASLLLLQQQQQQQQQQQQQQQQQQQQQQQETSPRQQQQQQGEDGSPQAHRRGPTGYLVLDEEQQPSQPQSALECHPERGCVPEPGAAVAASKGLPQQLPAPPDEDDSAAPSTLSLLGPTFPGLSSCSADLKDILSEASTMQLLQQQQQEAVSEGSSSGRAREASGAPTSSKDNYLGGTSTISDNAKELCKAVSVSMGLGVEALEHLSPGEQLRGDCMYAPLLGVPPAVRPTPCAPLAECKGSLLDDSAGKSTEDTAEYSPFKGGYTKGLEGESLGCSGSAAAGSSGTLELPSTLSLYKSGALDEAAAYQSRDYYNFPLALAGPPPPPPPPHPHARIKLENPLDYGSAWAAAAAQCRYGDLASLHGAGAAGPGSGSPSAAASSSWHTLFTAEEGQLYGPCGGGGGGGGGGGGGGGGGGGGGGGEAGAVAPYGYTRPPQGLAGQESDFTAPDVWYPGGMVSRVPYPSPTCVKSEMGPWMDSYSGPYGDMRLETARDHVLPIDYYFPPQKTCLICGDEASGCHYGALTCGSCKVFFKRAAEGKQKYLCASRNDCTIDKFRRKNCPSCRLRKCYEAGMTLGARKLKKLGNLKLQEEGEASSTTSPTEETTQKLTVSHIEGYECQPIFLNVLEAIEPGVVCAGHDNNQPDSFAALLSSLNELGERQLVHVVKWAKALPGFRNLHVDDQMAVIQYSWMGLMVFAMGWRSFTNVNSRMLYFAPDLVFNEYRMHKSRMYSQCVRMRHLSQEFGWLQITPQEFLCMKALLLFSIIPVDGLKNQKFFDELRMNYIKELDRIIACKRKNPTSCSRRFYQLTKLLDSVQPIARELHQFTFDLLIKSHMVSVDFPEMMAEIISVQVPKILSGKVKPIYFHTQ
Glucocorticoid receptor (Homo sapiens), sequence (P04150 whole entry, looked up): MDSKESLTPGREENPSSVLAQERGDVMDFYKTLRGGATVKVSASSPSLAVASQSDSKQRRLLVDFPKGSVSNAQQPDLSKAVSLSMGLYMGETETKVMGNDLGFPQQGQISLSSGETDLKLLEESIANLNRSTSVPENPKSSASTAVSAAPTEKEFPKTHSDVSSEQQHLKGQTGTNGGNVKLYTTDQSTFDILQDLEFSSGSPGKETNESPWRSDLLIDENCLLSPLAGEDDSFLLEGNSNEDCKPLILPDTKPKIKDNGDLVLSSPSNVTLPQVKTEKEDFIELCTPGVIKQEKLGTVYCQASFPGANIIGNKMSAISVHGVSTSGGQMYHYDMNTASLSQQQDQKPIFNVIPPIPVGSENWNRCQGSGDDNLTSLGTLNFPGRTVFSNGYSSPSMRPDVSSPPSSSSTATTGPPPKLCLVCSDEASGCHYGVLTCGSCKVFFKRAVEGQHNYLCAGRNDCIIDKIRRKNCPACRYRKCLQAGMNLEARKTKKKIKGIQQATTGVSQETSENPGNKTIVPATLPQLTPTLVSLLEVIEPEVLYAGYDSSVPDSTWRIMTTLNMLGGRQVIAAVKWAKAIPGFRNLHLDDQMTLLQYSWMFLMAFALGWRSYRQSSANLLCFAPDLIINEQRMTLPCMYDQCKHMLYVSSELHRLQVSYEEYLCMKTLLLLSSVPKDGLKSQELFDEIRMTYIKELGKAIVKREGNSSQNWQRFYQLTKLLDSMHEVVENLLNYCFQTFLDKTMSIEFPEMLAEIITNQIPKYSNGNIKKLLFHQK

As for `C[C@]12CCC(=O)C=C1CC[C@@H]1[C@@H]2CC[C@@]2(C)[C@H]1CC[C@]2(C)O`, the values for the Potency in [1] and in [2] were 12.6 µM (active) and 15.8 µM (active), respectively.
Regarding `O=C(O)CCCc1ccc(N(CCCl)CCCl)cc1`, the result in assay [3] and in [6] was inactive. Besides, the Potency result in assay [1] and in assay [4] was “inactive” in each case. Moreover, the activation in assay [5] was -2.97% (inactive) and 0.833% (inactive). Further, the max response in assay [7] came to 26.1%.
Turning to `Clc1ccc(C(c2ccc(Cl)cc2)C(Cl)(Cl)Cl)cc1`, the Potency entry in [4] and in assay [2] was “inactive” in each case. Besides, the activation in [5] was 4.82% (inactive); in [8] it was 4.79% (inactive) and 0.666% (inactive). In assay [6], the result was inactive. Moreover, the max response in [7] is -51.4%.
Take `CC(=O)N1CCN(c2ccc(OC[C@H]3CO[C@](Cn4ccnc4)(c4ccc(Cl)cc4Cl)O3)cc2)CC1`: the Potency in assay [4] is 44.7 µM (active). The activation in [5] was -1.01% (inactive).
For the compound `COP(=S)(OC)Oc1cc(Cl)c(Cl)cc1Cl`, the Potency result in assay [1] and in [2] was “inactive” throughout. In assay [8], the activation was -3.3% (inactive). Further, the max response in [7] stood at 28.8%.
Turning to `CC(O)CN(CCN(CC(C)O)CC(C)O)CC(C)O` (centres undefined), in assay [5], the activation is 0.352% (inactive).
On to `O=P1(N(CCCl)CCCl)NCCCO1` (centres undefined), for which the outcome in assay [3] and in assay [6] was inactive. Also, the Potency result in assay [1], in [4] and in assay [2] was “inactive” each time. In addition, the activation was -1.19% (inactive) and 1.86% (inactive) in assay [5]; 2.61% (inactive) and 1.05% (inactive) in [8]. Further, the max response in assay [7] was 34.9% and 30.3%.
With `C[C@]1(O)CC[C@H]2[C@@H]3CCC4=CC(=O)CC[C@]4(C)[C@@]3(F)[C@@H](O)C[C@@]21C`, in [4], the Potency result is “inactive”. In addition, the activation is -0.176% (inactive) in assay [5] and 0.36% (inactive) in assay [8]. In addition, the Potency in assay [2] is 10 µM (active). In addition, the max response in assay [7] is -0.651%.
Turning to `CC(C)c1cccc(C(C)C)c1O`, the outcome in assay [3] and in [10] was inactive. For the same compound, in [1], the Potency result is “inactive”. Moreover, in [9], the activation was -6.9% (inactive). For the same compound, the max response in assay [7] is -11.4%.
For `Nc1ccccc1C(=O)O`, the result in assay [3] was inactive. In addition, the Potency result in assay [1] and in assay [4] was “inactive” each time.
Take `COC(=O)C(c1ccccc1)C1CCCCN1` (centres undefined): the Potency result in [1], in assay [4] and in assay [2] was “inactive” throughout. Also, the activation in [9] is 0.332% (inactive); in assay [5], -2.4% (inactive); in [8], 2.14% (inactive). In addition, the result in [10] was inactive.
For `NCCc1ccc(O)cc1`, the result in [3] and in assay [6] was inactive. Besides, the Potency entry in assay [1] and in [2] was “inactive” each time. Besides, in [8], the activation is 18.1% (inactive). Also, the max response in assay [7] is -1.35%.
`C[C@]12CCC(=O)C=C1CC[C@@H]1[C@@H]2CC[C@]2(C)C(=O)CC[C@@H]12`: in assay [3], the result was inactive. Further, the Potency result in [4] is “inactive”. Besides, the activation in assay [5] is -2.26% (inactive).
In the case of `O=C(O)c1cc(-c2ccccc2)nc2ccccc12`, in assay [5], the activation is -1.96% (inactive).
The same measure, in the same setting: in the case of `CC(=O)O[C@H]1C(=O)[C@@]2(C)[C@H]([C@H](OC(=O)c3ccccc3)[C@]3(O)C[C@H](OC(=O)[C@H](O)[C@@H](NC(=O)c4ccccc4)c4ccccc4)C(C)=C1C3(C)C)[C@]1(OC(C)=O)CO[C@@H]1C[C@@H]2O` it was 3.09% (inactive); in that of `Cn1c(=O)c2[nH]cnc2n(C)c1=O`, 0.492% (inactive).
Same read-out and setting: in the case of `Nc1ccc(C(=O)O)cc1` it was 2.28% (inactive).
As to `O=C(Oc1ccccc1)c1ccccc1O`, the result in assay [3] was inactive.
Turning to `COP(=S)(OC)Oc1ccc(SC)c(C)c1`, in assay [3], the result was inactive. The Potency entry in assay [1] and in assay [2] was “inactive” throughout. In assay [8], the activation was -2.46% (inactive) and 5.56% (inactive). Besides, in assay [7], the max response is 3.56%.
In the case of `CC(C)NC(C)C`, the outcome in assay [3] and in assay [6] was inactive. Moreover, the Potency entry in [1] and in [2] was “inactive” each time. Further, the activation in assay [8] is -3.7% (inactive).
Take `CC1(C)C(C=C(Cl)Cl)C1C(=O)OC(C#N)c1cccc(Oc2ccccc2)c1` (centres undefined): the Potency entry in [1] and in assay [2] was “inactive” in each case. Further, the activation in assay [8] is -2.93% (inactive).
With `CN1C[C@H](C(=O)N[C@]2(C)O[C@@]3(O)[C@@H]4CCCN4C(=O)[C@H](Cc4ccccc4)N3C2=O)C=C2c3cccc4[nH]cc(c34)C[C@H]21`, the result in assay [3] was inactive. Moreover, the Potency entry in assay [1] is “inactive”. Moreover, the Potency in [4] was 39.8 µM (active). In addition, the activation in [5] is 2.53% (inactive); in assay [8], -6.8% (inactive).
With `Cc1cc(=O)[nH]c(=S)[nH]1`, the activation in assay [5] is 0.173% (inactive).
The same measure, in the same setting: in the case of `NC(=O)c1ccccc1O` it was -3.79% (inactive).
For the compound `COP(=S)(OC)SCN1C(=O)c2ccccc2C1=O`, the Potency result in assay [4] and in [2] was “inactive” each time. The activation in [8] was 10.5% (inactive).
On to `CCOC(=O)CC(SP(=S)(OC)OC)C(=O)OCC` (centres undefined), for which the outcome in assay [3], in assay [10] and in assay [6] was inactive. The Potency result in assay [1] and in [2] was “inactive” throughout. Besides, the activation in [9] was 17.2% (inactive) and 0.217% (inactive) and -5.72% (inactive); in assay [8] it was -4.46% (inactive) and 3.12% (inactive) and 14.7% (inactive). In addition, the max response in assay [7] came to 0.513%.
On to `Nc1ccc([As](=O)(O)O)cc1`, for which the Potency in [1] was 15.8 µM (active). Moreover, the result in assay [6] was inactive. Moreover, the max response in [7] is -12.8%.
Turning to `COc1cc(OC)c(OC)cc1C=O`, the outcome in [3] was inactive. For the same compound, the Potency entry in assay [1] and in assay [2] was “inactive” each time. Further, the activation in assay [9] was -8.64% (inactive); in [8] it was 3.74% (inactive).
`[N-]=[N+]=CC(=O)OC[C@H](N)C(=O)O`: in assay [4], the Potency result is “inactive”. For the same compound, the max response in assay [7] stood at 46.8%.
In the case of `CCC(C)(C)c1ccc(O)cc1`, the outcome in assay [3] was inactive. Further, the Potency result in [4] and in assay [2] was “inactive” in each case. The activation was -0.511% (inactive) and -0.445% (inactive) in [5]; -4.8% (inactive) in assay [8].
